Experimental data: the supplement of paper PMC11732987, “Enantioselective OTUD7B fragment discovery through chemoproteomics screening and high-throughput optimisation” (Communications Chemistry, 2025)

Legend:
Assay in all cases: log2 ratio of Biotin-Ahx-Ub-VS probe labelling (fragment/DMSO); higher = less target engagement (more negative = stronger competition), active = hit call of the paper (q ≤ 0.05, log2 ratio ≤ -1)
Conditions in all cases: compound concentration: 200 uM; treatment time: 3 h
ALG13 = target: T1, ALG13 (UniProt Q9NP73)
T1 sequence (whole entry): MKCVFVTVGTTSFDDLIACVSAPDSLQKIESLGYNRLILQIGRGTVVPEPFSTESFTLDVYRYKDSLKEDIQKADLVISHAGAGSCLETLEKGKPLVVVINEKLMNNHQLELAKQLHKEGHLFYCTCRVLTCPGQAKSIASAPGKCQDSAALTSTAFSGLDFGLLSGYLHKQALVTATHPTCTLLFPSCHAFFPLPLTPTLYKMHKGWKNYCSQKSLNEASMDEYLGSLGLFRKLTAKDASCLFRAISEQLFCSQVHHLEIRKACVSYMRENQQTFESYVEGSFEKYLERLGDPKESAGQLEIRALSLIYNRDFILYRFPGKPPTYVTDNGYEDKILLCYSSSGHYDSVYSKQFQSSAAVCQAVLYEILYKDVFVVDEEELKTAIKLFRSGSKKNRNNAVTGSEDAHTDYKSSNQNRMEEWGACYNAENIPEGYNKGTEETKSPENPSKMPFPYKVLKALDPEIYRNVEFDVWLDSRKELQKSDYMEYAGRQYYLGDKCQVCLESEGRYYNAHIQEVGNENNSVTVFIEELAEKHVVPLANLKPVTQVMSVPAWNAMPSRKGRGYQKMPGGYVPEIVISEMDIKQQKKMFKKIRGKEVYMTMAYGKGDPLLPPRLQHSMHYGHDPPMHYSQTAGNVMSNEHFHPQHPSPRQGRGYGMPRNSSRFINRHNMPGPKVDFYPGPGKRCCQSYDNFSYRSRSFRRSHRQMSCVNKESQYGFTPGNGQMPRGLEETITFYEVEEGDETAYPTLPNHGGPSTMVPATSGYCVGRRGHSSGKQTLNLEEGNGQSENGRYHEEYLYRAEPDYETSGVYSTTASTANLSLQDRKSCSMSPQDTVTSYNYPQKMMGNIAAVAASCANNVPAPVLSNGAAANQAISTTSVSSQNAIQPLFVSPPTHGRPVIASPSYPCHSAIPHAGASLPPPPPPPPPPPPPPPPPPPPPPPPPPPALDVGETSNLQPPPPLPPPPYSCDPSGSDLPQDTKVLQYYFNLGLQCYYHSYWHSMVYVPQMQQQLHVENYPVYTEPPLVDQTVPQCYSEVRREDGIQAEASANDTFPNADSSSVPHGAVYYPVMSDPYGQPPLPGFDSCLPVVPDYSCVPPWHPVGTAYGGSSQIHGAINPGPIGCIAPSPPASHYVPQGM
Method in brief: (§1)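 Average log2 ratios of fragment over vehicle were obtained by unpaired t-test from global-median-normalised Spectronaut label-free quantities. Proteins with ≥2 unique peptides were included. HEK293T lysate (495 µg per sample) was treated in triplicate with fragment at 200 µM or vehicle for 3 h, then with Biotin-Ahx-Ub-VS at 0.5 µM final for 1 h, and labelled DUBs were NeutrAvidin-enriched and run by diaPASEF LC-MS/MS.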

ATXN3 = ATXN3 (UniProt P54252)
Sequence of ATXN3 (P54252 whole entry): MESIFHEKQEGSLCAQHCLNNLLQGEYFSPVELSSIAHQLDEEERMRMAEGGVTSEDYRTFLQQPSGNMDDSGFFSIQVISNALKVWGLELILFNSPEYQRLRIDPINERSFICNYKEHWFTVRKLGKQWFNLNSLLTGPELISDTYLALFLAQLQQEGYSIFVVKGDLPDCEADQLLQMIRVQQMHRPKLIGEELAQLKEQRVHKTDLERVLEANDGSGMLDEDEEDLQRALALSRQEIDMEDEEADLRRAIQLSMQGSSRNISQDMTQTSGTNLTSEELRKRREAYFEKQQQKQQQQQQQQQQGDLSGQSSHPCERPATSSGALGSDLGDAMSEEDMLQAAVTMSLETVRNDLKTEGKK
Method in brief: as §1

BAP1 = target: T2, BAP1 (UniProt Q92560)
T2 sequence (whole entry): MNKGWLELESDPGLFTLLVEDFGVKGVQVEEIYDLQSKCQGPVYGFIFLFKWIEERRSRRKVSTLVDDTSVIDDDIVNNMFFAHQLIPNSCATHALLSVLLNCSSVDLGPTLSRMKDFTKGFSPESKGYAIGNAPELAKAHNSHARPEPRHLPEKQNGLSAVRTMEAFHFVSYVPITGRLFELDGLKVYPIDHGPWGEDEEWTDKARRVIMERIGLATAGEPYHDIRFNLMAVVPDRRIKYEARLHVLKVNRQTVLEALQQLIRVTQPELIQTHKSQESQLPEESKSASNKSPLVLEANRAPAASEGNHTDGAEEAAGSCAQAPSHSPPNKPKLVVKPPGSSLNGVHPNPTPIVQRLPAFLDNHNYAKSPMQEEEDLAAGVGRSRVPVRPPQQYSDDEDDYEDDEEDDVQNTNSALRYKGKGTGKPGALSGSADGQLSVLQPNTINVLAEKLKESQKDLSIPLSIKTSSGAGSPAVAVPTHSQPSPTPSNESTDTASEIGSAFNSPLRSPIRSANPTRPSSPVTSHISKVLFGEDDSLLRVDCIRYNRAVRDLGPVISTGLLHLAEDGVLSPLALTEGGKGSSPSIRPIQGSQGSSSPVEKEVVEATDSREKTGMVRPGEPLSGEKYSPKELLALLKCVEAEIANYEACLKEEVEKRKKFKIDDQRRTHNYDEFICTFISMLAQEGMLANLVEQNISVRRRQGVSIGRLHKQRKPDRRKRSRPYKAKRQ
Method in brief: as §1

EIF3F = EIF3F (UniProt O00303)
Sequence of EIF3F (O00303 whole entry): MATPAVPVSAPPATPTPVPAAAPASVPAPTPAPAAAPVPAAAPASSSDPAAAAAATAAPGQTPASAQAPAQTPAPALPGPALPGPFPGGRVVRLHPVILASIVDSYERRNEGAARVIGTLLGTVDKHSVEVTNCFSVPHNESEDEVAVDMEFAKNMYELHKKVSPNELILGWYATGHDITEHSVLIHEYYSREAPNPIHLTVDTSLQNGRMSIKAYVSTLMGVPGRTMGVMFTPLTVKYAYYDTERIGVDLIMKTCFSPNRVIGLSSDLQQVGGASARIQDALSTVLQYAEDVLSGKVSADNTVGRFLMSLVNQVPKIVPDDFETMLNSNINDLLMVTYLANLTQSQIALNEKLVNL
Method in brief: as §1

EIF3H = EIF3H (UniProt O15372)
Sequence of EIF3H (O15372 whole entry): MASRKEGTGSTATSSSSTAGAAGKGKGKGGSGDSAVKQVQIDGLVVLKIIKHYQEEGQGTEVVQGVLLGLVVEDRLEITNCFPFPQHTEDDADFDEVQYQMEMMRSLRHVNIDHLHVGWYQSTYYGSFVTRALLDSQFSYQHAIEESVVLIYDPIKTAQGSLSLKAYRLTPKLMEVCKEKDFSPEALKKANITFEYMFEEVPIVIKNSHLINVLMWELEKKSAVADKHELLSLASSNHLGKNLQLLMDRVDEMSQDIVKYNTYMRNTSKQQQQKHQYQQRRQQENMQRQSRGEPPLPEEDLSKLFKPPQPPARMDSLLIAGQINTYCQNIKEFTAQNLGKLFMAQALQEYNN
Method in brief: as §1

FAM105A = target: T3, FAM105A (UniProt Q9NUU6)
T3 sequence (whole entry): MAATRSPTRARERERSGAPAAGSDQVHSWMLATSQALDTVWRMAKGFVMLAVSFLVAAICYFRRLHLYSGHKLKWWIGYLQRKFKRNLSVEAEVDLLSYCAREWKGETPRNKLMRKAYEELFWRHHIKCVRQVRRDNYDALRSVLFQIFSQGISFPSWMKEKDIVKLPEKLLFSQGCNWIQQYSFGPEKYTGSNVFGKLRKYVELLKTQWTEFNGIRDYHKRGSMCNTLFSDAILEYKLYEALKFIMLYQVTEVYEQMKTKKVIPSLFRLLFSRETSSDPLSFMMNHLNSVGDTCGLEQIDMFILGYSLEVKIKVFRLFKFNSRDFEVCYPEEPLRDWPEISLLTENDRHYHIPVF
Method in brief: as §1

OTUB1 = OTUB1 (UniProt Q96FW1)
Sequence of OTUB1 (Q96FW1 whole entry): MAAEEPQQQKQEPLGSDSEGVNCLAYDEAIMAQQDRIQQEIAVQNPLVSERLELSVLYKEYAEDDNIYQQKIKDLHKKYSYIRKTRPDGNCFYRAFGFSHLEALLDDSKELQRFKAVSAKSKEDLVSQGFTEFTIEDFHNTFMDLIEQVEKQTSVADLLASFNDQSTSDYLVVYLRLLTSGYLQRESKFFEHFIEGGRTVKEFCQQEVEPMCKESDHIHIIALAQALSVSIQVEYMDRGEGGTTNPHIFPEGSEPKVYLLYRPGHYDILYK
Method in brief: as §1

OTUD4 = target: T4, OTUD4 (UniProt Q01804)
T4 sequence (whole entry): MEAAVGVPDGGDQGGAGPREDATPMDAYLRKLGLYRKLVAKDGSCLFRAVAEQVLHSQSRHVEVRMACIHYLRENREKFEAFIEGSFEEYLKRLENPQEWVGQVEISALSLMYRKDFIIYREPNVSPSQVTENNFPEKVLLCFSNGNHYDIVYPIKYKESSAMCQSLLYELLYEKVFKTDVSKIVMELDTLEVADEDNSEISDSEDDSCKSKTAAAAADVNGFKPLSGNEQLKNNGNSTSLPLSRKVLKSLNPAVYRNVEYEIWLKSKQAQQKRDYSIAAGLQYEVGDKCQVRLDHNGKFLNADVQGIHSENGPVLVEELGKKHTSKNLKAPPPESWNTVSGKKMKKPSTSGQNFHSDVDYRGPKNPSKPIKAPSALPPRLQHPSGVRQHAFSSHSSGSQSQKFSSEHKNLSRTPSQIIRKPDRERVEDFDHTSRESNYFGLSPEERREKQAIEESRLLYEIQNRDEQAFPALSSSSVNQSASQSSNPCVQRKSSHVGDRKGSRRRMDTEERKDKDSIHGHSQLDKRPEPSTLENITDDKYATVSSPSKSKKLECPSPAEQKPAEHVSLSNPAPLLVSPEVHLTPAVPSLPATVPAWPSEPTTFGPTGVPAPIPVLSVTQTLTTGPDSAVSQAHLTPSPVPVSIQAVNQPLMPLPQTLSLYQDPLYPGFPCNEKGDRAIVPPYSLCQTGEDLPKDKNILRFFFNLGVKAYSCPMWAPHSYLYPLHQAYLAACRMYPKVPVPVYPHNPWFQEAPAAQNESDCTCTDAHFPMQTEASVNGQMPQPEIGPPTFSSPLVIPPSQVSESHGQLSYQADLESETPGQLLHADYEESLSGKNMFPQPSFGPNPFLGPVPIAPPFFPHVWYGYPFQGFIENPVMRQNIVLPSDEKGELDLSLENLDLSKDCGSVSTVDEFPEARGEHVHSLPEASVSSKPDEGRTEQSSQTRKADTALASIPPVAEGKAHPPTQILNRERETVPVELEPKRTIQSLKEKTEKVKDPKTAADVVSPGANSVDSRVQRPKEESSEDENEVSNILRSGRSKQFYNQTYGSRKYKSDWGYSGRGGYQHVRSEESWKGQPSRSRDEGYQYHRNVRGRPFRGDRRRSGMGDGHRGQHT
Method in brief: as §1

OTUD5 = target: T5, OTUD5 (UniProt Q96G74)
T5 sequence (whole entry): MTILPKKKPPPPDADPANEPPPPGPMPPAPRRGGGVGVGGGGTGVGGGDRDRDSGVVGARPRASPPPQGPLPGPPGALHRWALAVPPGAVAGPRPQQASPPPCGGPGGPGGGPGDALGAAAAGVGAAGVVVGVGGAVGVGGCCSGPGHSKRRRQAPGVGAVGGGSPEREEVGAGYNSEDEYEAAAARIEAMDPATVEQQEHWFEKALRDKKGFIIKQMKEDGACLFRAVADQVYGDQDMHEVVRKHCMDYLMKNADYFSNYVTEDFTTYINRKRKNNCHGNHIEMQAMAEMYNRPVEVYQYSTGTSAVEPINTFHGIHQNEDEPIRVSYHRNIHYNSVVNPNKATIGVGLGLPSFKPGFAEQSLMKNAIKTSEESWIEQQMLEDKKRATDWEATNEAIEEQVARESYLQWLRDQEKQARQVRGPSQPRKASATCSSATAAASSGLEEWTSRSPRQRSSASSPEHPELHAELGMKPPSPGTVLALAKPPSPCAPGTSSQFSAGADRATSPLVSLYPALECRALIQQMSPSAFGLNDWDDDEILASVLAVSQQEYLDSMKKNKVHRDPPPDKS
Method in brief: as §1

Measured: log2 ratio of Biotin-Ahx-Ub-VS probe labelling

Cc1ccccc1CN(C)C(=O)CCl
inactive: ALG13 -0.539 | EIF3F -0.115 | EIF3H 0.207 | FAM105A -0.463 | OTUB1 -0.437 | OTUD4 -0.914
active: ATXN3 -1.13 | BAP1 -2.27 | OTUD5 -1.15
